Experimental data: PubChem BioAssay (NCI)
Compounds without any hit were thinned out: in the full panel of roughly 83,000, 20% have a hit.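 Percent growth is the endpoint: 0 to 100 indicates growth inhibition (40 means 60% inhibition), 0 means no net growth, and negative values indicate cell death.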 Active and inactive are the calls of the source. Rule for the calls: active = growth percent below 10; inactive = the rest.

Legend:
Assay in all cases: NCI-60 one-dose screen, 48 h (100 = growth as untreated, 0 = no growth, -100 = all killed)
Conditions in all cases: 10 µM unless noted
SR leukemia = tested on: SR leukemia
RPMI-8226 leukemia = tested on: RPMI-8226 leukemia
OVCAR-8 ovarian = tested on: OVCAR-8 ovarian
OVCAR-5 ovarian = tested on: OVCAR-5 ovarian
OVCAR-4 ovarian = tested on: OVCAR-4 ovarian
SK-OV-3 ovarian = tested on: SK-OV-3 ovarian
IGROV1 ovarian = tested on: IGROV1 ovarian
OVCAR-3 ovarian = tested on: OVCAR-3 ovarian
HS 578T breast = tested on: HS 578T breast
NCI/ADR-RES ovarian = tested on: NCI/ADR-RES ovarian

Measured: growth

CC(C)(c1ccc(OCC(O)CNCc2ccco2)cc1)c1ccc(OCC(O)CNCc2ccco2)cc1 (stereo not given)
inactive: SR leukemia 31.5% | RPMI-8226 leukemia 64.8% | OVCAR-8 ovarian 92.3% | OVCAR-5 ovarian 101% | OVCAR-4 ovarian 96% | SK-OV-3 ovarian 105% | IGROV1 ovarian 86.3% | OVCAR-3 ovarian 83% | HS 578T breast 75.7% | NCI/ADR-RES ovarian 93.2%

Cc1c(C(C)(C)C)cc(C(C)(C)C)c2c1CN(C)CO2
inactive: SR leukemia 103% | RPMI-8226 leukemia 110% | OVCAR-8 ovarian 105% | OVCAR-5 ovarian 110% | OVCAR-4 ovarian 105% | SK-OV-3 ovarian 102% | IGROV1 ovarian 114% | OVCAR-3 ovarian 102% | HS 578T breast 105% | NCI/ADR-RES ovarian 99.5%

NC(CCCC(N)C(=O)c1ccccc1)C(=O)O (stereo not given)
inactive: SR leukemia 124% | RPMI-8226 leukemia 115% | OVCAR-8 ovarian 86.2% | OVCAR-5 ovarian 103% | OVCAR-4 ovarian 97.3% | SK-OV-3 ovarian 93% | IGROV1 ovarian 101% | OVCAR-3 ovarian 110% | HS 578T breast 108% | NCI/ADR-RES ovarian 103%

c1ccc2c(c1)Oc1cccnc1-n1nccc1-2
inactive: SR leukemia 94.2% | RPMI-8226 leukemia 96.9% | OVCAR-8 ovarian 99.6% | OVCAR-5 ovarian 107% | OVCAR-4 ovarian 110% | SK-OV-3 ovarian 104% | IGROV1 ovarian 104% | OVCAR-3 ovarian 108% | HS 578T breast 90.1% | NCI/ADR-RES ovarian 100%

CCc1c(C)c2cc3c(c(C)c2oc1=O)OCC(=O)N3
inactive: RPMI-8226 leukemia 90.9% | OVCAR-8 ovarian 74.6% | OVCAR-5 ovarian 77.9% | OVCAR-4 ovarian 79.5% | SK-OV-3 ovarian 78.6% | IGROV1 ovarian 51.7% | OVCAR-3 ovarian 73.8% | HS 578T breast 59.5% | NCI/ADR-RES ovarian 75.1%
active: SR leukemia 4.96%

c1ccc(CNCCN(CCNCc2ccccn2)Cc2ccc3ccccc3c2)nc1
inactive: RPMI-8226 leukemia 10.6% | OVCAR-8 ovarian 11.1% | HS 578T breast 41.3%
active: SR leukemia 2.45% | OVCAR-5 ovarian 0.822% | OVCAR-4 ovarian 0.169% | SK-OV-3 ovarian -26% | IGROV1 ovarian 7.31% | OVCAR-3 ovarian 1.32% | NCI/ADR-RES ovarian -13%

O=C1c2ccccc2C(=O)c2c(NCCN=Cc3c(O)ccc4ccccc34)cccc21
inactive: SR leukemia 32% | RPMI-8226 leukemia 78.7% | OVCAR-8 ovarian 69.9% | OVCAR-5 ovarian 112% | OVCAR-4 ovarian 94.3% | SK-OV-3 ovarian 84.2% | IGROV1 ovarian 65.5% | OVCAR-3 ovarian 83.7% | HS 578T breast 82.7% | NCI/ADR-RES ovarian 85.5%

O=C(Nc1ccccc1Cl)c1c[nH]c(=O)c(-c2ccc(N3CCCOC4(CC4)C3)cc2)c1
inactive: SR leukemia 39.6% | RPMI-8226 leukemia 21.2% | OVCAR-8 ovarian 58.3% | OVCAR-5 ovarian 87% | OVCAR-4 ovarian 44.3% | SK-OV-3 ovarian 74.6% | IGROV1 ovarian 85.7% | OVCAR-3 ovarian 64.5% | HS 578T breast 87.3% | NCI/ADR-RES ovarian 60.6%

CCN(CC)CCC(C(=O)O)(c1ccccc1)c1ccccc1
inactive: SR leukemia 95.7% | RPMI-8226 leukemia 104% | OVCAR-8 ovarian 113% | OVCAR-5 ovarian 106% | OVCAR-4 ovarian 102% | SK-OV-3 ovarian 92% | IGROV1 ovarian 102% | OVCAR-3 ovarian 110% | HS 578T breast 95.3% | NCI/ADR-RES ovarian 97.8%

Nc1ncnc2c1c(C(F)(F)F)cn2[C@@H]1O[C@H](CO)[C@@H](O)[C@H]1O
active: SR leukemia 1.01% | RPMI-8226 leukemia -20.3% | OVCAR-3 ovarian 5.78% | HS 578T breast -0.85% | NCI/ADR-RES ovarian 7.35%
inactive: OVCAR-8 ovarian 18.1% | OVCAR-5 ovarian 15.6% | OVCAR-4 ovarian 24.6% | SK-OV-3 ovarian 28.2% | IGROV1 ovarian 12.9%

CN(C)CCNc1nc2ccccc2c2c(=O)c3ccccc3sc12
inactive: OVCAR-8 ovarian 14.6% | OVCAR-5 ovarian 46% | OVCAR-4 ovarian 38.4% | SK-OV-3 ovarian 31.5% | IGROV1 ovarian 28.5% | OVCAR-3 ovarian 31.2% | HS 578T breast 30.3% | NCI/ADR-RES ovarian 20.9%
active: SR leukemia -18.1% | RPMI-8226 leukemia -8.02%

Cc1ccc2nc(-c3ccc(-n4on4-c4ccc(/C=C/c5ccc(-n6on6-c6ccc(-c7nc8ccc(C)cc8s7)cc6)cc5S(=O)(=O)O)c(S(=O)(=O)O)c4)cc3)sc2c1
inactive: SR leukemia 113% | RPMI-8226 leukemia 102% | OVCAR-8 ovarian 116% | OVCAR-5 ovarian 105% | OVCAR-4 ovarian 118% | SK-OV-3 ovarian 113% | IGROV1 ovarian 101% | OVCAR-3 ovarian 107% | HS 578T breast 116% | NCI/ADR-RES ovarian 109%

COc1ccc2c(c1)O/C(=C/c1ccc(OCC(=O)Nc3ccc(S(N)(=O)=O)cc3)cc1)C2=O
inactive: SR leukemia 79.1% | RPMI-8226 leukemia 91.3% | OVCAR-8 ovarian 98.6% | OVCAR-5 ovarian 103% | OVCAR-4 ovarian 102% | SK-OV-3 ovarian 102% | IGROV1 ovarian 111% | OVCAR-3 ovarian 104% | HS 578T breast 99.4% | NCI/ADR-RES ovarian 103%

CN(C)c1ncc(C#Cc2c(F)cccc2F)c2ccccc12
inactive: SR leukemia 83.8% | RPMI-8226 leukemia 68.1% | OVCAR-8 ovarian 93.7% | OVCAR-5 ovarian 99.8% | OVCAR-4 ovarian 85.3% | SK-OV-3 ovarian 89.3% | IGROV1 ovarian 48.2% | OVCAR-3 ovarian 88.4% | HS 578T breast 108% | NCI/ADR-RES ovarian 92.9%

Cc1cn(-c2nc3c(c(NCc4ccccc4)n2)COCC3)c2cccc(C(N)=O)c12
active: RPMI-8226 leukemia -15.3% [0.5 µM]
inactive: SR leukemia 50.8% [0.5 µM] | OVCAR-8 ovarian 58.1% [0.5 µM] | OVCAR-5 ovarian 70.8% [0.5 µM] | OVCAR-4 ovarian 58.8% [0.5 µM] | SK-OV-3 ovarian 111% [0.5 µM] | IGROV1 ovarian 82.3% [0.5 µM] | OVCAR-3 ovarian 91.5% [0.5 µM] | HS 578T breast 83.5% [0.5 µM] | NCI/ADR-RES ovarian 86% [0.5 µM]

Cc1ccc2oc(=O)cc(C3C(C#N)=C(N)Oc4c3ccc3ccccc43)c2c1 (stereo not given)
inactive: SR leukemia 27.6% | RPMI-8226 leukemia 70.2% | OVCAR-8 ovarian 85.8% | OVCAR-5 ovarian 99.3% | OVCAR-4 ovarian 87.8% | SK-OV-3 ovarian 88.1% | IGROV1 ovarian 75.6% | OVCAR-3 ovarian 75.6% | HS 578T breast 85.5% | NCI/ADR-RES ovarian 62.9%

COC(=O)c1ccc2c(c1)Oc1ccc(Cl)cc1-c1cc(C)nn1-2
inactive: SR leukemia 69.9% | RPMI-8226 leukemia 74.9% | OVCAR-8 ovarian 72.8% | OVCAR-5 ovarian 91.2% | SK-OV-3 ovarian 53.5% | IGROV1 ovarian 61.8% | OVCAR-3 ovarian 39% | HS 578T breast 55.1% | NCI/ADR-RES ovarian 73.4%
active: OVCAR-4 ovarian -6.66%

O=C(Cn1c2ccccc2c2ccncc21)N/N=C/c1cc(O)c(O)c(O)c1
inactive: SR leukemia 106% | RPMI-8226 leukemia 100% | OVCAR-8 ovarian 103% | OVCAR-5 ovarian 111% | OVCAR-4 ovarian 110% | SK-OV-3 ovarian 99.4% | IGROV1 ovarian 107% | OVCAR-3 ovarian 106% | HS 578T breast 105% | NCI/ADR-RES ovarian 103%

COc1ccc(/C=C2/C(=O)Nc3cc(Cl)c(-c4csc(N)n4)cc32)cc1
inactive: SR leukemia 18.4% | RPMI-8226 leukemia 39.3% | OVCAR-8 ovarian 61.8% | OVCAR-5 ovarian 85% | OVCAR-4 ovarian 70.1% | SK-OV-3 ovarian 48.5% | IGROV1 ovarian 56.1% | OVCAR-3 ovarian 17% | HS 578T breast 45.7% | NCI/ADR-RES ovarian 32.2%

Cc1ccc2c(C3C(C#N)=C(N)Oc4cc5ccccc5cc43)cc(=O)oc2c1 (stereo not given)
active: OVCAR-3 ovarian -4.72%
inactive: SR leukemia 16.9% | RPMI-8226 leukemia 21.9% | OVCAR-8 ovarian 24.5% | OVCAR-5 ovarian 49.7% | OVCAR-4 ovarian 67.6% | SK-OV-3 ovarian 28.3% | IGROV1 ovarian 39.7% | HS 578T breast 51.6% | NCI/ADR-RES ovarian 11.8%

CCCCCCCCCCCCCCCCNc1ccccc1
inactive: SR leukemia 75.1% | RPMI-8226 leukemia 52.5% | OVCAR-8 ovarian 91.8% | OVCAR-5 ovarian 115% | OVCAR-4 ovarian 105% | SK-OV-3 ovarian 103% | IGROV1 ovarian 91.6% | OVCAR-3 ovarian 104% | HS 578T breast 108% | NCI/ADR-RES ovarian 104%

Cc1ccc(/C=C2/C(=O)Nc3cc(Cl)c(-c4csc(N)n4)cc32)cc1
inactive: SR leukemia 23.9% | RPMI-8226 leukemia 50% | OVCAR-8 ovarian 82.6% | OVCAR-5 ovarian 102% | OVCAR-4 ovarian 68.7% | SK-OV-3 ovarian 77.7% | IGROV1 ovarian 59.7% | OVCAR-3 ovarian 59.8% | HS 578T breast 63.7% | NCI/ADR-RES ovarian 82.9%

Nc1c(C(=O)O)[nH]c(=O)[nH]c1=O
inactive: SR leukemia 90.2% | RPMI-8226 leukemia 99.9% | OVCAR-8 ovarian 108% | OVCAR-5 ovarian 105% | OVCAR-4 ovarian 111% | SK-OV-3 ovarian 102% | IGROV1 ovarian 112% | OVCAR-3 ovarian 105% | HS 578T breast 102% | NCI/ADR-RES ovarian 108%

O=C(CSc1nnc(-c2ccc(Cl)cc2)o1)Nc1ccc(C(=O)/C=C/c2ccccc2)cc1
inactive: SR leukemia 60.4% | RPMI-8226 leukemia 68.7% | OVCAR-8 ovarian 97.3% | OVCAR-5 ovarian 106% | OVCAR-4 ovarian 101% | SK-OV-3 ovarian 117% | IGROV1 ovarian 95.7% | OVCAR-3 ovarian 108% | HS 578T breast 101% | NCI/ADR-RES ovarian 88.1%

COc1ccc(-c2cc3ccc(N(C)C)cc3nc2N)c(F)c1
inactive: SR leukemia 12.9% | OVCAR-8 ovarian 26.3% | OVCAR-5 ovarian 69.6% | OVCAR-4 ovarian 42.2% | SK-OV-3 ovarian 46.8% | IGROV1 ovarian 54.3% | OVCAR-3 ovarian 34.6% | HS 578T breast 62.8% | NCI/ADR-RES ovarian 26%
active: RPMI-8226 leukemia -19.7%

CCCCC(=O)Nc1nc2ccc(SCCC)cc2s1
active: SR leukemia 6.63%
inactive: RPMI-8226 leukemia 15.7% | OVCAR-8 ovarian 56.7% | OVCAR-5 ovarian 69% | OVCAR-4 ovarian 81.1% | SK-OV-3 ovarian 66% | IGROV1 ovarian 54.2% | OVCAR-3 ovarian 22.8% | HS 578T breast 48.9% | NCI/ADR-RES ovarian 13%

FC(F)(F)c1cn(CC2CNC2)c2ncnc(Cl)c12
inactive: SR leukemia 87% | RPMI-8226 leukemia 105% | OVCAR-8 ovarian 92.2% | OVCAR-5 ovarian 112% | OVCAR-4 ovarian 110% | SK-OV-3 ovarian 108% | IGROV1 ovarian 105% | OVCAR-3 ovarian 103% | HS 578T breast 105% | NCI/ADR-RES ovarian 102%
